Hits are enriched below; roughly 4% of the tested compounds scored in any of these assays.
D1 antag: blocks dopamine activation of the human D1 receptor. HEK293 TREx D1 cells, calcium flux, dopamine EC80; active compounds read low. 360,000 tested, 3.2% active. P21728. activity change, negative = inhibition, % at 10 µM; in the data active = activity change below about -30%; also: % is scaled to controls: 0 for no effect and ±100 for the full control effect
Target sequence (P21728 whole entry, looked up): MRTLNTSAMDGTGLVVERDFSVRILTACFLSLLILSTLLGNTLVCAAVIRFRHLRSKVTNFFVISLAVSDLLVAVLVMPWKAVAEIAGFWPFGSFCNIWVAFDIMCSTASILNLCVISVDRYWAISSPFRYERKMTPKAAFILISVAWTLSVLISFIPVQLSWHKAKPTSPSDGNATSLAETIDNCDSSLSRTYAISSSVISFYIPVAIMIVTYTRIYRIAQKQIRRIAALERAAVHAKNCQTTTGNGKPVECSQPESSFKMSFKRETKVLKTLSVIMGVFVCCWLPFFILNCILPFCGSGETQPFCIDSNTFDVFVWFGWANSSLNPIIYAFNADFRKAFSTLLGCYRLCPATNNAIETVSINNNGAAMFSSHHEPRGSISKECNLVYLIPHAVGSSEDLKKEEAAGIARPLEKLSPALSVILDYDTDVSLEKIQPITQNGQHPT
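HEK293 T-REx cells expressing inducible, force-coupled D1 receptor; no-wash Ca dye, 30–90 min RT. Cmpd → 180 s read at 1 Hz → EC80 DA → 180 s read.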
Glioma ERSR ind: inducers of ER stress response in human glioma cells; U87-MG GRP78 promoter luciferase reporter, 16 h; Potency, µM, for the others: at the highest dose activation, hits mostly activators; 420,000 tested, 0.02% active; active = well fitted activation curve with a large enough effect; also: potency is read from the fitted curve at half-maximal effect; series mostly up to about 76 µM; % of control where 0% means no effect; nearly all actives have a fitted effect of over 35% in size
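ERSR induction read as luciferase luminescence (Bright-Glo, 10 min at room temperature) in stably transfected human U87-MG glioma cells exposed to compounds for 16 h, using GRP78 as sensor.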
D1 ag: activates the human D1 dopamine receptor. 360,000 tested, 1% active. P21728. activation, % at 2 µM. AID 504660. HEK293 T-REx D1 cells, calcium flux, agonist mode; also: 0% is about no effect
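Inducible HEK293 T-REx D1 cells, force-coupled to calcium signalling, were plated at 4000 cells/well with tetracycline and held overnight at 30 C. After no-wash calcium dye loading, compound-evoked calcium rise over 180 s flagged agonists.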
TRHR enhancer: allosterically enhances the human TRH receptor | P34981 | enhancement, % at 2 µM | 360,000 tested, 0.66% active | TRHR cells, fluo-8 calcium fluorescence, EC20 TRH enhancement; in the data active = enhancement above about 30%; also: 0% is about no effect
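Enhancer read-out: after compound pinning and an initial kinetic agonist-mode read, an EC20 of TRH (10 nM final) was injected and fluo-8 calcium signal (Ex 480/Em 530) followed at 1 s/cycle for 100 cycles in TRHR-expressing cells.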
TRHR agonist: TRH receptor (human) agonism. P34981. TRHR cells, calcium flux fluo-8, FDSS agonist mode. activation, % at 2 µM. 360,000 tested, 0.18% active. AID 493084; also: 0% is about no effect
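Read-out: compound-evoked intracellular calcium rise in TRHR cells, fluo-8 dye, kinetic FDSS fluorescence at 1 s/cycle following a 10-cycle baseline. Cells cultured overnight before dye loading (30 min–1.5 h, RT).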
D1 potentiator: enhances dopamine response at the human D1 receptor; P21728; HEK293 TREx D1 cells, calcium flux, dopamine EC20 potentiation; potentiation, % at 10 µM; 360,000 tested, 0.036% active; AID 504651; in the data active = potentiation above about 30%; also: 0% is about no effect
An asterisk follows results filed as active; . = not tested or not shown; ! = a repeat was not active. Rule as the data show it, unless noted: active = activation above about 30%; inactive = the rest.

SMILES	D1 antag	Glioma ERSR ind	D1 ag	TRHR enhancer	TRHR agonist	D1 potentiator
CCN1C(=O)c2cccc3c(S(=O)(=O)N4CCCC4C(=O)O)ccc1c23 (stereo unspecified)	4	-3%	5	8	0	0
CCN(c1ccccc1)S(=O)(=O)c1ccc(Cl)c(NC(=O)COC(=O)C2CC2C)c1 (stereo unspecified)	-31*	-2%	7	2	0	-3
CCOc1ccc(NS(=O)(=O)c2ccc(C(=O)N3CCCCC3)cc2)cc1	-15	-5%	50*	-4	7	-9
COc1ccc(SCC(=O)c2cc(C)c(OC(=S)N(C)C)c(C)c2)cc1	-35*	-3%	4	-4	0	-3
c1ccc(-c2ccccc2OCCCN2CCCCCC2)cc1	-43*	-3%	24	-1	1	-10
O=C(NC(=O)N1CCN(c2cccc(Cl)c2)CC1)c1ccc(Cl)cc1	-37*	5%	10	-2	3	-19
COc1ccc(-c2csc(NCc3ccco3)n2)cc1C	-14	0%	-1	1	0	-3
Clc1ccc(-c2csc(=Nc3cccnc3)n2CCCn2ccnc2)cc1Cl	13	-4%	6	-9	-1	-5
CCOC(=O)OCC1OC(C#Cc2ccc(F)cc2F)C=CC1OC(=O)OCC (stereo unspecified)	.	-4%	.	.	.	.
COc1ccc(S(=O)(=O)NCCS(=O)(=O)N2CCN(c3ccccc3F)CC2)cc1	-38*	-2%	8	-1	-1	-1
CC(C)C[C@H](NC(=O)[C@H](CO)NC(=O)CNC(=O)[C@H](CCCCN)NC(=O)[C@H](CCCN=C(N)N)NC(=O)[C@H](C)NC(=O)[C@H](Cc1ccccc1)NC(=O)[C@@H](N)CCCN=C(N)N)C(=O)N[C@@H](CCCN=C(N)N)C(=O)N[C@@H](CCC(N)=O)C(=O)N[C@@H](CCCCN)C(=O)N[C@@H](CC(N)=O)C(=O)N[C@H](C(=O)O)C(C)C	.	-6%	.	.	.	.
Cc1ccc(CN2CCN(c3ccccc3)CC2)o1	11	-2%	0	0	0	-3
C=CCNC(=O)c1ccc(C2SCC(=O)N2Cc2ccccc2)cc1 (stereo unspecified)	-2	0%	1	-2	0	-7
CCN(CCNC(=O)C1CCN(S(=O)(=O)c2cccc3cccnc23)CC1)c1ccccc1	-6	-1%	3	37*	-2	-3
Cc1nn(Cc2ccc(C(=O)NN)cc2)c(C)c1Cl	-44*	1%	2	8	0	4
Cc1cc(NC(=O)CCC(=O)N(CC(=O)NC2CCCC2)c2ccc(Cl)cc2)no1	-16	4%	2	-3	0	-1
CCN(CC)c1ccc(-n2c(C)cc(C=O)c2C)cc1	-32*	-8%	3	-9	0	1
Cc1ccc(C(=O)NCC(c2cccs2)S(=O)(=O)c2cccs2)cc1 (stereo unspecified)	.	-2%	1	-2	0	-1
COc1ccccc1CN1CCCC(N2CCN(c3ccccc3OC)CC2)C1 (stereo unspecified)	-50*	-3%	6	-9	0	-8
Cc1ccccc1CN1CCN(CC(=O)NCCCN2CCN(c3ccc(F)cc3)CC2)C1=O	-65*	0%	24	-11	1	-12
Cc1ccc(/C=[N+](\[O-])c2ccc(N(C)C)cc2)c2nsnc12	-5	-11%	37*	-3	16	3
CCN(c1ccccc1)S(=O)(=O)c1ccc(Cl)c(C(=O)N(CC2CCCO2)C2CCS(=O)(=O)C2)c1 (stereo unspecified)	-36*	2%	6	-7	-1	-3
OCC1OC(c2ccc3c(c2)OCO3)C=CC1Oc1cc(Cl)cc(Cl)c1 (stereo unspecified)	.	-4%	.	.	.	.
COc1ccc(OCC(O)CNS(=O)(=O)c2cccs2)cc1 (stereo unspecified)	-5	-5%	3	7	0	-8
Cc1cc(C)c(S(=O)(=O)N2CCN(C)CC2)c(C)c1	-15	-1%	0	-1	0	-7
CN(C)c1ccc(/C=C2\SC(N3CCCCC3)=NC2=O)cc1	-17	-4%	37*	0	12	29
O=C(O)c1cccc(NC(=O)c2cccc(S(=O)(=O)Nc3cccc([N+](=O)[O-])c3)c2)c1	-1	-3%	0	-5	0	16
COc1cccc(-c2nc3cc4c(cc3cc2CN(C(=O)c2cc(C)nn2C)C2CC2)CCC4)c1OC	.	-4%	.	.	.	.
COCCn1c(=O)c(-c2ccc(OC)cc2)nc2cnc(N3CCOCC3)nc21	.	-1%	.	.	.	.

Compound activity from PubChem.
